{
  "source": "PubChem BioAssay",
  "key": {"[1]": {"biological_target": "Nuclear receptor coactivator 1 (Homo sapiens) (UniProt Q15788)", "sequence (Q15788 whole entry, looked up, the tested form may be a part)": "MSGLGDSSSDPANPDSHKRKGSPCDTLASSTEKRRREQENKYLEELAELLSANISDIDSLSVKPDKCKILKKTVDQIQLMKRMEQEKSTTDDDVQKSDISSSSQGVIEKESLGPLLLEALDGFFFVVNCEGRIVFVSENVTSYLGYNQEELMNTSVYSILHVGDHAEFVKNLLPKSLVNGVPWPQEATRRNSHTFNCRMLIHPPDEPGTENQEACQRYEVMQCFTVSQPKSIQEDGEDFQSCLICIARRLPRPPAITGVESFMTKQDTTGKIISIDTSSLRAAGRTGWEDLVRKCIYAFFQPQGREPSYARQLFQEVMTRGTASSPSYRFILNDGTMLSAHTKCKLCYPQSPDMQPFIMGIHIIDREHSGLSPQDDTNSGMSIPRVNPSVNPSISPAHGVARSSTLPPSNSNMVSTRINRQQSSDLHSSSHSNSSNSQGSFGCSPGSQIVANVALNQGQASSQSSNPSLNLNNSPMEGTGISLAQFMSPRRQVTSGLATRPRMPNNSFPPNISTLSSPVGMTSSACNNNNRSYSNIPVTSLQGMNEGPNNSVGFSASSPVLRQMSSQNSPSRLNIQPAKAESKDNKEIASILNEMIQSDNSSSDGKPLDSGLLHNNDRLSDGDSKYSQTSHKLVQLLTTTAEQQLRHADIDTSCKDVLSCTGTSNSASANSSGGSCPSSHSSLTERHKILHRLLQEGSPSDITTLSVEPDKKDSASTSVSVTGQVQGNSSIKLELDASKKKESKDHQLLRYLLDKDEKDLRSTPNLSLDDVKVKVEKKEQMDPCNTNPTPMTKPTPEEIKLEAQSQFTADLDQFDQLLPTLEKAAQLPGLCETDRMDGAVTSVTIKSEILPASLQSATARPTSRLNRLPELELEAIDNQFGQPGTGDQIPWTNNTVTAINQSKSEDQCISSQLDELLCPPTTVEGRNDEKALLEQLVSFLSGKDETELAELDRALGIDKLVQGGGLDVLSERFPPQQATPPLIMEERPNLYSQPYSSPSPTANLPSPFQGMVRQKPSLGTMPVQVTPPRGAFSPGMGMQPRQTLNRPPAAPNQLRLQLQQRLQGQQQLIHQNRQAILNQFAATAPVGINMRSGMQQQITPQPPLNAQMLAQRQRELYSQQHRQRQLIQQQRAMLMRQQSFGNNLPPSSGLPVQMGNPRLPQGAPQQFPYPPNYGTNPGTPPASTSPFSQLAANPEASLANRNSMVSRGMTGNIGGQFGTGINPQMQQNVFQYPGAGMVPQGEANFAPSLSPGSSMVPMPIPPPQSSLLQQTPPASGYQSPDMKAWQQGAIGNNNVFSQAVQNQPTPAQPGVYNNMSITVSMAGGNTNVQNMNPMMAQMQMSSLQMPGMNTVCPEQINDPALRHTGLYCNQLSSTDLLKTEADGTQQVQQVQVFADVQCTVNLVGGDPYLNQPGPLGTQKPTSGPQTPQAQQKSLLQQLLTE", "assay": "SRC1 coactivator transcriptional activity inhibitors, confirmation, cell-based, luminescence, quadruplicate (AID 588820);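 further: 0% = DMSO wells and 100% = gossypol 36 µM treated wells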", "details": "HEK293 GAL4-SRC1 luciferase reporter, at 3.6 µM, active compounds read high"}, "[2]": {"assay": "VP16 transactivation inhibitors, counter-screen for SRC1 inhibitor project, cell-based, luminescence, high throughput (AID 588824; in the data active means inhibition above about 25%)", "details": "cell-based VP16 transactivation luciferase luminescence; at 3.6 µM; active compounds read high"}, "[3]": {"assay": "StAR promoter reporter inhibitors, counter-screen for LRH-1 inverse agonist project, cell-based, luminescence, high throughput (AID 651611; in the data active means inhibition above about 28%)", "details": "StAR promoter luciferase reporter counterscreen, at 3.6 µM, active compounds read high"}, "[4]": {"biological_target": "Nuclear receptor subfamily 5 group A member 2 (Homo sapiens) (UniProt O00482)", "sequence (O00482 whole entry, looked up)": "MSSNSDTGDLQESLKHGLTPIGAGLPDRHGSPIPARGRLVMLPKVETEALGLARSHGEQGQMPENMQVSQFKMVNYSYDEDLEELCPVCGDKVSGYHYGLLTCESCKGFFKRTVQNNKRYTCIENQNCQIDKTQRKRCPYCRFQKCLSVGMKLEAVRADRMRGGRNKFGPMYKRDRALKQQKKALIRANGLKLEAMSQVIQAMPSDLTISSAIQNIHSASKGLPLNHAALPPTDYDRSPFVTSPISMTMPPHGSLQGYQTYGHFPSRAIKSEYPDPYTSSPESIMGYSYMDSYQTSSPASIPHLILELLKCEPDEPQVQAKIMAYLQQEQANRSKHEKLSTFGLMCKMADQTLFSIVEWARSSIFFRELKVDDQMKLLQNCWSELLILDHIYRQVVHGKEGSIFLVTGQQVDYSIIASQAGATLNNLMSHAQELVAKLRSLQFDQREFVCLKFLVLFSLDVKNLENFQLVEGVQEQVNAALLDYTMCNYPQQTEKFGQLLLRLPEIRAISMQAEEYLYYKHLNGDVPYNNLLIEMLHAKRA", "assay": "LRH-1 (NR5A2) inverse agonists, retest, confirmation, cell-based, luminescence (AID 651613; in the data active means inhibition above about 42%;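 further: HEK293T cells co-transfected with LRH-1 and StAR promoter luciferase reporter; 0% = vehicle wells and 100% = parental cells lacking receptor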)", "details": "cell-based LRH-1 luciferase reporter, inverse agonism; at 3.6 µM; active compounds read high"}, "[5]": {"biological_target": "Steroidogenic factor 1 (Homo sapiens) (UniProt Q13285)", "sequence (Q13285 whole entry, looked up)": "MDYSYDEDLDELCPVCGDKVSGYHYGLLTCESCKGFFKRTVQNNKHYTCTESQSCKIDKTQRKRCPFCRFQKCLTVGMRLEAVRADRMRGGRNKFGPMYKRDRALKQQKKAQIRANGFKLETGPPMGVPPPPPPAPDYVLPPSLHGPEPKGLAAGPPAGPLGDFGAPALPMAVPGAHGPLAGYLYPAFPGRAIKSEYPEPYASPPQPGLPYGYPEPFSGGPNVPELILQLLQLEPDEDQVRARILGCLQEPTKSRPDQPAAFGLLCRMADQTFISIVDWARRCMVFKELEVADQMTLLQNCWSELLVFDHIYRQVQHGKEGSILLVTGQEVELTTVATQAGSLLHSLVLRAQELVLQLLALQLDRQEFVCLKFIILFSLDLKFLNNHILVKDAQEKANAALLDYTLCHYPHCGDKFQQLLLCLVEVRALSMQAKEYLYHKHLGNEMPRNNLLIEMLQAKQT", "assay": "SF1 (NR5A1) inverse agonists, counter-screen for LRH-1 inverse agonist project, cell-based, luminescence, high throughput (AID 651614; in the data active means inhibition above about 44%;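 further: cells cotransfected with StAR promoter reporter and SF1 expression vector; 0% = vehicle on cells with receptor and 100% = vehicle on cells lacking receptor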)", "details": "cell-based SF1 luciferase reporter, at 3.6 µM, active compounds read high"}, "[6]": {"assay": "VP16 transactivation reporter inhibitors, counter-screen for LRH-1 inverse agonist project, cell-based, luminescence, high throughput (AID 651615; in the data active means inhibition above about 33%)", "details": "Gal4-VP16 luciferase reporter cells, at 3.6 µM, active compounds read high"}, "[7]": {"biological_target": "Photoreceptor-specific nuclear receptor (Homo sapiens) (UniProt Q9Y5X4)", "sequence (Q9Y5X4 whole entry, looked up)": "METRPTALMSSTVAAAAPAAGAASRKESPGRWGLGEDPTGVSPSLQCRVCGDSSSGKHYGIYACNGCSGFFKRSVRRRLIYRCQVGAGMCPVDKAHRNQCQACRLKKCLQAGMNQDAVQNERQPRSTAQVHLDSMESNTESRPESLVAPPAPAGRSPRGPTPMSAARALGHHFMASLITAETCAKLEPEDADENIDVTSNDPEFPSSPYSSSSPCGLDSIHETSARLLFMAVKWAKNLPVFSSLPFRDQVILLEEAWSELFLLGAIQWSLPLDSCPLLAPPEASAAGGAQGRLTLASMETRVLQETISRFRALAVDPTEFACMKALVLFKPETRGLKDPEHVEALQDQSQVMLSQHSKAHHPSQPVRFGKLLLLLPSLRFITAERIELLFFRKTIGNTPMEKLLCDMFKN", "assay": "NR2E3 agonist confirmation in cells, cell-based, luminescence, CHO-S two-hybrid (AID 624378;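 active means average inhibition above a cutoff equal to the mean inhibition of all tested compounds plus one SD, cut at about 70% in these data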;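 further: 0% = DMSO in NR2E3 cells and 100% = DMSO in cells lacking NR2E3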)", "details": "CHO-S mammalian two-hybrid NR2E3-NCOR, luciferase luminescence; at 3.98 µM; active compounds read high"}, "[8]": {"assay": "GAL4-VP16 reporter modulators, confirmation, counter-screen for NR2E3 agonist project, cell-based, luminescence, CHO-S, high throughput (AID 624379;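 active means mean inhibition above a cutoff equal to the average over all tested compounds plus one standard deviation, cut at about 70% in these data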;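 further: luciferase from a UAS reporter driven by GAL4-VP16 transactivation; 0% = DMSO with VP16-transfected cells and 100% = DMSO with cells lacking VP16; higher means less reporter light so more repression of VP16 activity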)", "details": "CHO-S GAL4-VP16 luciferase reporter, at 3.98 µM, active compounds read high"}, "[9]": {"assay": "Gal4-VP16 luciferase reporter inhibitors, counter-screen for COUP-TFII antagonist project, cell-based, luminescence, HEK293 (AID 687007; in the data active means inhibition above about 13%)", "details": "at 8.5 µM, active compounds read high"}, "[10]": {"biological_target": "COUP transcription factor 2 (Homo sapiens) (UniProt P24468)", "sequence (P24468 whole entry, looked up)": "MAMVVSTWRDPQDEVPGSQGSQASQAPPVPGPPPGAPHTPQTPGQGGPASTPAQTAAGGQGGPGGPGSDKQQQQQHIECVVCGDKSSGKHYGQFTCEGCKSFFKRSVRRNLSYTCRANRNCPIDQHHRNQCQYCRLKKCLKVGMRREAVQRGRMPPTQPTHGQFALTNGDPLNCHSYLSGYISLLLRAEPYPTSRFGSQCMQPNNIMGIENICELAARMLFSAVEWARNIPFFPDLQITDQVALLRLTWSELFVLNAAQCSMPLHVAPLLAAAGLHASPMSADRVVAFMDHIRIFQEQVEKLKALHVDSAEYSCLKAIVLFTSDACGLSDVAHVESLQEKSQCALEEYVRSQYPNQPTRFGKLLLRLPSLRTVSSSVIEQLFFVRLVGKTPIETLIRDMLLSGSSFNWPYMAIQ", "assay": "NR2F2 transcriptional activity inhibitors, confirmation, cell-based, luciferase reporter, HEK293, triplicate (AID 687008;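 active means mean inhibition over three repeats above a set limit taken from the earlier primary screen, cut at about 38% in these data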;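 further: 100% = cells given the luciferase reporter alone without the COUP-TF2 vector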)", "details": "HEK293 NGFI-A luciferase reporter, luminescence; at 8.5 µM; active compounds read high"}},
  "note": "A number with no mark means an inactive call. The list shows a part of the results. Calls of active or inactive are those of the source.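 How the source made its calls, unless noted: active means mean inhibition above 46.68%, the untreated control wells mean plus 3 SD; inactive means the rest.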",
  "data": [
    {"smiles": "CC(C)C(=O)NC(c1ccc(Cl)cc1Cl)c1ccc2cccnc2c1O", "note": "(centres undefined)", "values": [
      {"measurement": "inhibition", "setting": "[1]", "result": 6.86, "unit": "%"},
      {"measurement": "inhibition", "setting": "[2]", "result": 16.8, "unit": "%"},
      {"measurement": "inhibition", "setting": "[3]", "result": "48.2% (active)"},
      {"measurement": "inhibition", "setting": "[4]", "result": 35.2, "unit": "%"},
      {"measurement": "inhibition", "setting": "[5]", "result": 41.4, "unit": "%"},
      {"measurement": "inhibition", "setting": "[6]", "result": "47.6% (active)"}
    ]},
    {"smiles": "CCOC(=O)c1cc(C#N)c(N2CCN(C(=O)c3cccc(C(F)(F)F)c3)CC2)nc1C(F)(F)F", "values": [
      {"measurement": "inhibition", "setting": "[1]", "result": 15.6, "unit": "%"},
      {"measurement": "inhibition", "setting": "[2]", "result": "29.2% (active)"},
      {"measurement": "inhibition", "setting": "[3]", "result": 15.5, "unit": "%"},
      {"measurement": "inhibition", "setting": "[4]", "result": "48.8% (active)"},
      {"measurement": "inhibition", "setting": "[5]", "result": "51.3% (active)"},
      {"measurement": "inhibition", "setting": "[6]", "result": "32.3% (active)"}
    ]},
    {"smiles": "CCc1nnc(SCc2ccc(C(=O)OC)o2)n1N", "values": [
      {"measurement": "inhibition", "setting": "[1]", "result": -6.33, "unit": "%"},
      {"measurement": "inhibition", "setting": "[2]", "result": 4.87, "unit": "%"}
    ]},
    {"smiles": "O=C(N/N=C/c1ccc(O)cc1)c1ccc(COc2cc(Cl)ccc2Cl)o1", "values": [
      {"measurement": "inhibition", "setting": "[1]", "result": -2.22, "unit": "%"},
      {"measurement": "inhibition", "setting": "[2]", "result": "30.3% (active)"},
      {"measurement": "inhibition", "setting": "[3]", "result": 22.3, "unit": "%"},
      {"measurement": "inhibition", "setting": "[4]", "result": "42.3% (active)"},
      {"measurement": "inhibition", "setting": "[5]", "result": "47.1% (active)"},
      {"measurement": "inhibition", "setting": "[6]", "result": "57.9% (active)"}
    ]},
    {"smiles": "COc1cccc(CNc2nc(NCc3cccs3)nc3ccsc23)c1", "values": [
      {"measurement": "inhibition", "setting": "[1]", "result": -9.48, "unit": "%"},
      {"measurement": "inhibition", "setting": "[2]", "result": 2.77, "unit": "%"},
      {"measurement": "inhibition", "setting": "[7]", "result": 67.6, "unit": "%"},
      {"measurement": "inhibition", "setting": "[8]", "result": 47.4, "unit": "%"},
      {"measurement": "inhibition", "setting": "[9]", "result": -0.37, "unit": "%"},
      {"measurement": "inhibition", "setting": "[10]", "result": 13.2, "unit": "%"}
    ]},
    {"smiles": "CN(C)CCNc1ccc2ncn3c4ccc(O)cc4c(=O)c1c23", "values": [
      {"measurement": "inhibition", "setting": "[1]", "result": 23.2, "unit": "%"},
      {"measurement": "inhibition", "setting": "[2]", "result": "52.9% (active)"},
      {"measurement": "inhibition", "setting": "[3]", "result": "49.3% (active)"},
      {"measurement": "inhibition", "setting": "[4]", "result": "81.6% (active)"},
      {"measurement": "inhibition", "setting": "[5]", "result": "80.5% (active)"},
      {"measurement": "inhibition", "setting": "[6]", "result": "79.9% (active)"}
    ]},
    {"smiles": "Cc1ccc2c(c1)c(/C=C/c1cc[n+](C)cc1)c(C)n2C", "values": [
      {"measurement": "inhibition", "setting": "[1]", "result": 32.9, "unit": "%"},
      {"measurement": "inhibition", "setting": "[2]", "result": "57.1% (active)"},
      {"measurement": "inhibition", "setting": "[3]", "result": "59.6% (active)"},
      {"measurement": "inhibition", "setting": "[4]", "result": "91.4% (active)"},
      {"measurement": "inhibition", "setting": "[5]", "result": "81.1% (active)"},
      {"measurement": "inhibition", "setting": "[6]", "result": "80% (active)"}
    ]},
    {"smiles": "COc1ccc(CC(=O)Nc2cccc(S(=O)(=O)N3CCCCCC3)c2)cc1OC", "values": [
      {"measurement": "inhibition", "setting": "[1]", "result": -18.9, "unit": "%"},
      {"measurement": "inhibition", "setting": "[2]", "result": "33% (active)"},
      {"measurement": "inhibition", "setting": "[3]", "result": 20.2, "unit": "%"},
      {"measurement": "inhibition", "setting": "[4]", "result": "65.6% (active)"},
      {"measurement": "inhibition", "setting": "[5]", "result": "53.4% (active)"},
      {"measurement": "inhibition", "setting": "[6]", "result": "49.3% (active)"}
    ]}
  ]
}
